# Compound activity deposited in PubChem BioAssay by National Center for Advancing Translational Sciences (NCATS).
# Sfp PPTase inh – Sfp phosphopantetheinyl transferase inhibition; Potency, µM, for inactives: largest response in the series, negative = inhibition, actives largely listed as inhibitors; Q9F4F7; 310,000 compounds, 3.5% hits; Biochemical Sfp PPTase activity, qHTS;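 note: the enzyme is Sfp with the accession as filed and its product quenches rhodamine fluorescence; potency is the fitted concentration of half-maximal effect; 0% = enzyme reaction without inhibitor and -100% = no enzyme wells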
#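 After 15 min at room temperature with compound, 15 nM Sfp received 5 uM rhodamine-CoA plus 12.5 uM BHQ-2-ybbR (50 mM Hepes pH 7.6, 10 mM MgCl2). Rate came from the fluorescence difference over 30 min, ex 525/em 598 nm.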
# FBPA coupling cs – inhibits coupling enzyme system, counter-screen for aldolase hits | coupling enzyme system counterscreen, AmpLite Red fluorescence | activity change, negative = inhibition, % at 58.2 µM, hits read low | 290,000 compounds, 0.67% hits; in the data active = activity change below about -30%
#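 Compounds tested against the coupling enzymes alone at 57.5 uM final; readout was AmpLite Red fluorescence (525/598 nm) after 20 min at RT.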
# Tau fibril ThT – blocks human tau fibril formation measured by thioflavin T. Potency, µM (series often up to 57.4 µM), inactives show top-dose activity, negative = inhibition, hits mostly inhibitors. AID 1460. recombinant tau K18 P301L, heparin-induced fibrillization, ThT fluorescence. P10636. 270,000 compounds, 2.1% hits; note: potency is the fitted concentration of half-maximal effect; nearly all actives have a fitted effect of over 55% in size
# Target sequence (P10636 561-689 P618L limits assumed): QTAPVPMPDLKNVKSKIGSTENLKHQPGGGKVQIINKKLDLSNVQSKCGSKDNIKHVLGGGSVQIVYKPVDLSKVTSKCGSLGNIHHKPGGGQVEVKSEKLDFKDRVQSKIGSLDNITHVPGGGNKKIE
#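 Fibril formation assay: tau K18 P301L at 15 uM with trace Alexa 594 label, heparin inducer 20 uM, pH 7 sodium acetate buffer, 37 C for 6 hr; endpoint ThT signal.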
# Tau fibril FP – blocks human tau fibril formation measured by polarization. P10636. K18 P301L tau heparin fibrillization, Alexa594 FP, 6 h. Potency, µM (titrated, usually from 57.7 µM), without a hit: at the highest dose activity, negative = inhibition, usual class: inhibitors. 280,000 compounds, 0.39% hits. AID 1468; note: potency is the fitted concentration of half-maximal effect; nearly all actives have a fitted effect of over 55% in size
#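 Quantitative HTS format: compounds meet 15 uM recombinant K18 P301L tau and Alexa 594-tau tracer in 100 mM sodium acetate pH 7; 20 uM heparin triggers fibrillization at 37 C over 6 hr; FP gives the signal.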
# Tau fluor cs – counter-screen for tau fibril formation inhibitors | AID 1463 | tau K18 P301L (four-repeat tau fragment) Alexa594 fluorescence, heparin fibrillization | 280,000 compounds, 0.93% hits | Potency, µM (highest dose often 57.7 µM), without a hit: top-dose activity change, negative = decrease; note: potency is the fitted concentration of half-maximal effect; nearly all actives have a fitted effect of over 55% in size
#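 Human K18 P301L tau (15 uM unlabeled plus 0.24 uM Alexa 594-labeled, final) in 100 mM sodium acetate pH 7 was mixed with compound and 20 uM heparin and incubated 6 hr at 37 C.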
# * hit, by the source's call; ? = inconclusive; · = no result shown; [ ] = remark or other dose. Shown are actives, neighbours in structure and some others; about 5.2% of the full set was active somewhere. Unless noted, calls come from the whole dose curve; as a rule, active = well fitted curve in the direction sought with a large enough effect; inconclusive = small, poorly fitted or top-dose-only effect, or another doubt; inactive = no such curve, though single readings can be large; an effect the other way counts as inactive or inconclusive. Unless noted, % is set by controls: 0 for no effect and ±100 for the full control effect.
SMILES,Sfp PPTase inh,FBPA coupling cs,Tau fibril ThT,Tau fibril FP,Tau fluor cs
CCc1ccc(S(=O)(=O)c2nnn3c2nc(Nc2ccc(F)cc2)c2cc(Cl)ccc23)cc1,·,·,-1%,14µM*,?
O=C(CN1C(=O)C2(SCC(=O)N2c2ccc(F)c(F)c2)c2ccccc21)NCCc1ccccc1 (stereo not drawn),·,·,12%,-2%,-10%
Cc1ccc(C(=O)N2CCc3cc(CNC(=O)c4ccnn4C)ccc32)cc1,·,·,4%,6%,-5%
COc1ccnc(CSC(N)=Nc2ccc(F)cc2)c1,22µM*,-1,28µM*,?,-24%
CCCn1c(=O)c(C(=O)Nc2ccccc2C)c(O)c2ccccc21,35µM*,-1,·,·,·
O=C(NCc1ccc(F)cc1)c1cc(-c2cccs2)on1,45µM*,0,-7%,0%,-12%
CC(C)(C)N(CC#CCC(O)(c1ccccc1)c1ccccc1)CCO,40µM*,0,-12%,-7%,-5%
CC(C(=O)NC1C(=O)N2C(C(=O)O)=C(CSc3nnnn3C)CSC12)n1cc(Cl)cn1 (stereo not drawn),40µM*,-9,?,-15%,-10%
O=C1CCCC(=NCc2ccco2)C1,11%,1,-3%,-5%,-1%
COc1ccc2c(c1)Cc1sc(NC(=O)c3cccc(C)c3)nc1-2,·,·,13µM*,-18%,16µM*[quencher]
Cc1c(NC(=O)c2cc(-c3cccc(O)c3)on2)c(=O)n(-c2ccccc2)n1C,·,·,-13%,0%,-17%
O=C(NCc1ccc2c(c1)OCO2)c1ccc2c(c1)N(Cc1cccc(Cl)c1)C(=O)c1ccccc1S2=O (stereo not drawn),·,·,8%,-9%,-17%
COc1cccc(C2=C(C(C)=O)Sc3nncn3N2C(C)=O)c1,·,·,?,?,-15%
CCN(CC)c1ccc(N=Cc2cc(Br)ccc2O)cc1,63µM*,-22,16µM*,?,?
S=C(NC1CCCCC1)N1CCC([C@H]2C=NC=N2)CC1,8%,0,·,·,·
COc1cc(Cl)c(S(=O)(=O)N2CCCC2)cc1Cl,0%,3,5%,-6%,2%
COc1ccc(NC(=O)c2ccc(NC(=O)c3ccco3)cc2)c(OC)c1,19%,1,·,·,·
O=C(/C=C/c1cccs1)NC(=S)NNC(=O)c1ccccc1O,37%,7,14µM*,6%,?
NS(=O)(=O)c1ccc(NC(=S)NC(=O)c2ccc(Br)o2)cc1,56µM*,1,-4%,?,-5%
C/C(=N\S(=O)(=O)c1ccc(C)cc1)NC(=S)Nc1ccccc1,8%,3,-3%,-10%,-4%
CCC1CN(C(=O)N2CCC(C(=O)Nc3ccccc3F)CC2)c2ccccc2O1 (stereo not drawn),21%,·,-6%,3%,2.5µM*[quencher]
Cc1ccc(-c2ccc(/C=N/c3ncn[nH]3)o2)cc1Cl,56µM*,-4,-17%,4%,5%
CCc1ccc(NC(=O)C(NS(=O)(=O)c2cccs2)C(C)C)cc1 (stereo not drawn),·,·,-10%,-5%,-21%
COc1cccc(N2CCN(C(=O)c3ccc(=O)oc3)CC2C)c1 (stereo not drawn),35µM*,15,?,-4%,-15%
O=C(CCSc1ccccn1)Nc1ccc(Br)cc1,-11%,5,-7%,-7%,-7%
SMILES,Sfp PPTase inh,FBPA coupling cs,Tau fibril ThT,Tau fibril FP,Tau fluor cs
CCCc1ccc(Oc2cn[nH]c2-c2ccc(O)cc2O)cc1,8%,0,?,?,6.3µM*[quencher]
COc1cc(/C=N/N2CCN(C3c4ccccc4-c4ccccc43)CC2)cc(OC)c1O,40µM*,-5,?,12%,?
O=C(CSc1nc2ccccc2n1Cc1cccc(Cl)c1)N1CCN(c2ccc(F)cc2)CC1,·,·,?,-1%,-23%
COC(=O)C1=C(C(=O)OC)[C@@H]2N(C)c3ccc(OC)cc3[C@@]23C[C@@H](C(=O)OC)N(S(=O)(=O)c2c(C)noc2C)C3=N1,9%,-1,-8%[11.5 µM],6%[11.6 µM],-15%[11.6 µM]
O=C1c2ccccc2NC2(CCCCC2)N1c1ccc(O)cc1,17%,2,-3%,-3%,1%
CC1=CC(C)(C)Nc2ccc(OC(=O)CN3C(=O)c4cccc5cccc(c45)C3=O)cc21,40µM*,-54*,13µM*,?,?
Cc1ccccc1-n1c(Cn2c(=O)sc3ccccc32)nnc1SCC(=O)N1CCOCC1,18%,3,-5%,1%,-6%
O=C(NCc1ccco1)c1cccs1,0%,-8,-4%,3%,2%
COc1ccccc1NS(=O)(=O)c1cccc(-n2c(O)c(C=Nc3ccccc3C(=O)O)c3ccccc3c2=O)c1,-5%,5,16µM*,-17%,?
CCN(CC)c1ccc(C(=S)NC2CCCCC2)cc1,32µM*,0,?,9%,?
COc1cc(/C=C2\SC(=O)N(c3ccc(Cl)cc3)C2=O)cc([N+](=O)[O-])c1O,-11%,1,18µM*,3%,?
Cc1ccc(NCC(O)C(O)C(O)CO)cc1C (stereo not drawn),10%,-13,-12%,-9%,-5%
Cc1ccc2c(c1)c1c3n2CCCNC3CCC1 (stereo not drawn),-13%,1,-8%,7%,-10%
CC(=O)NNc1ncnc2ccccc12,-13%,4,-4%,10%,1%
Cc1cccc(NC(=O)CSc2nc3ccc(NC(=O)COc4ccc(Cl)cc4)cc3s2)c1,·,·,-9%,?,?
COC(=O)c1cc(NC(=O)c2c(Cl)cnn2C)cc(C(=O)OC)c1,11%,0,0%,-10%,2%
CC12CN3CC(C)(CN(C1)C3c1ccc3ccccc3c1O)C2=O (stereo not drawn),-12%,-48*,?,-11%,-14%
O=[N+]([O-])c1cc2oc3c(c2c(C=NCc2ccccc2)c1O)CCCC3,8%,-29,5µM*,?,-11%
CCCCCn1c(CCCNC(=O)c2ccccc2)nc2ccccc21,·,·,-7%,0%,-10%
COc1cc(C=C2C(=O)c3ccccc3C2=O)cc(OC)c1OC,4%,3,14µM*,-4%,-28%
Cn1c(=O)c2c([nH]c(=S)n2CCCc2ccccc2)n(C)c1=O,50µM*,0,·,·,·
COc1ccc(N=C2NN=C(c3ccc4c(c3)OCCO4)CS2)cc1,?,2,7.1µM*,?,?
COc1cc(N=c2ssnc2Cl)cc(OC)c1OC,14µM*,2,20µM*,?,-24%
COc1ccccc1C1=Nn2c(nnc2-c2ccccc2O)SC1,-14%,1,·,·,·
COc1ccc(-c2csc(Nc3ccc(C)cn3)n2)cc1OC,?,-4,13µM*,11%,?
CCc1ccc(-c2nn(CC(=O)Nc3ccccc3)c3c2cnc2ccc(F)cc23)cc1,·,·,-2%,?,-4%
CCOC(=O)c1c(NC(=O)/C=C/C(=O)O)sc(C)c1-c1ccc(Cl)cc1,12%,18,32µM*,?,-10%
c1cc2c(cc1C1CCCCC1)c1c3n2CCN[C@H]3CCC1,5.6µM*,0,?,4%,-27%
